# The list is not random: actives were taken first. Their share in the collection is about 7.5%.
# FMDV antiviral – High Throughput Screening for Foot and Mouth Disease Virus Antivirals; actives 1.2% (n = 410,000); AID 1159524, 2015; Potency, µM (doses to about 57.9 µM), usual class: inhibitors; FMDV antiviral cell-based qHTS; calls by dose curve; tested in HEK293T cells; further: read-out not given here; nearly all actives have a fitted effect of over 45% in size
# HCMV antiviral – qHTS Assay for inhibitors of the human cytomegalovirus (HCMV) | HFF cells, HCMV-luciferase reporter, 72 h; stronger effect = lower value | activity change, negative = inhibition, % at 57.5 µM | AID 1259415, 2018 | actives 4.5% (n = 410,000); in the data active means activity change below about -60%; inconclusive means no clear call, values can overlap the other calls; inactive means above about -39%
#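 Two-dose cell screen: HFF monolayers treated with compounds and infected with luciferase-expressing HCMV at 1 PFU/cell, 72 h at 37C, then lysed for luciferase measurement.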
# HCV inhibitor – qHTS Assay for Inhibitors of Hepatitis C Virus (HCV); Huh7.5.1 HCVcc-Cre infection, luciferase reporter, 44 h; Potency, µM (doses to about 41.8 µM), most hits filed as inhibitors; actives 3.4% (n = 340,000); AID 651820, 2012
#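 After 44 h co-culture of compound, cells and HCVcc-Cre (~0.5 moi), substrate is added for 15 min at room temperature and luciferase measured over 15 sec. Cells were seeded at 1,000/well and pre-cultured 4 h.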
# VACV mCherry inh – qHTS for Stage-Specific Inhibitors of Vaccinia Orthopoxvirus: mCherry Reporter Primary qHTS; Vaccinia virus mCherry reporter infection, fluorescence; AID 720579, 2013; Potency, µM (titrated, usually from 36.5 µM), hits mostly inhibitors; actives 0.63% (n = 310,000); calls by dose curve; tested in A549 cells; further: nearly all actives have a fitted effect of over 35% in size
# FBPA Giardia inh – qHTS Assay for Inhibitors of Fructose-1,6-bisphosphate Aldolase from Giardia Lamblia; A8B2U2; purified Giardia FBPA; Potency, µM (highest dose often 59.6 µM), hits mostly inhibitors; actives 0.71% (n = 290,000); AID 2451, 2010; further: nearly all actives have a fitted effect of over 55% in size
# Target sequence (A8B2U2 whole entry, looked up): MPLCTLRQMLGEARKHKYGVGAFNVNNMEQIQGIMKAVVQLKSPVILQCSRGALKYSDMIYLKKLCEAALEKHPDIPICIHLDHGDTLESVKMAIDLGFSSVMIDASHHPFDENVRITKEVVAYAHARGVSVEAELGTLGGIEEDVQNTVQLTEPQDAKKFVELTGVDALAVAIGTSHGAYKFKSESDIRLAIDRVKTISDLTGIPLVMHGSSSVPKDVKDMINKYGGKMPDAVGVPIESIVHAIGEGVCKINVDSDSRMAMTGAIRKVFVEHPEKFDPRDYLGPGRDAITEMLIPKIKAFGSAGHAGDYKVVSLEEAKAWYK
#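 Giardia FBPA (40 nM reagent) was preincubated 10 min at RT with compound (up to 57.5 uM final), then substrate plus GAPDH/TPI/NAD/arsenate coupling system with diaphorase/resazurin was added; resorufin fluorescence (525/598 nm) was read after 20 min.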
# VACV Venus inh – qHTS for Stage-Specific Inhibitors of Vaccinia Orthopoxvirus: Venus Reporter Primary qHTS. actives 0.46% (n = 330,000). Vaccinia virus Venus reporter expression, fluorescence. Potency, µM (doses to about 36.5 µM), usual class: inhibitors; calls by dose curve; tested in A549 cells; further: nearly all actives have a fitted effect of over 30% in size
# A number is an active result; 0 = inactive; ? = inconclusive; - = no result shown; ! = a repeat was not active; [ ] = remark or other dose. Unless noted, the call rests on the fitted dose curve; in most records, active means well fitted curve in the direction sought with a large enough effect; inconclusive means small, poorly fitted or top-dose-only effect, or another doubt; inactive means no such curve, though single readings can be large; an effect the other way counts as inactive or inconclusive.
SMILES,FMDV antiviral,HCMV antiviral,HCV inhibitor,VACV mCherry inh,FBPA Giardia inh,VACV Venus inh
O=C(Cc1ccc(Oc2ccccc2)cc1)NO,-,-,-,0,-,0
O=[N+]([O-])c1ccc(Sc2cccc3cccnc23)cc1,-,0,0,0,?,0
CN(C)C(=O)N1CCN(c2nc(-c3ccccc3)cs2)CC1,0,0,0,-,0,-
O=C1COc2ccc(C(=O)COc3ccc(Cl)cc3Br)cc2N1,0,?,?,0,-,0
CC(C)(C)OC(=O)[C@H](Cc1ccccc1)NC(=O)c1nc[nH]c1C(=O)NCC(=O)OCc1ccccc1,0,-61,0,0,0,0
CCN(CC)CCn1c2c(c(SCC(=O)Nc3nc4ccccc4s3)nc1=O)CCC2,0,0,?,0,-,0
Cc1cc2nc(C3CCN(Cc4nnnn4Cc4cccs4)CC3)[nH]c2cc1C,0,0,11.2µM,-,0,-
Cc1nc(C)c(-c2csc(Nc3ccccn3)n2)s1,0,0,8.9µM,-,0,-
Cc1c(N=NC2=C(O)CC(C)(C)CC2=O)c(=O)n(-c2ccccc2)n1C,0,0,0,0,0,0
Cc1cccc(OCC(=O)NNC(=O)C2CCN(c3ncnc4sc(C)c(C)c34)CC2)c1,28µM,0,0,0,-,0
Cc1cccc(S(=O)(=O)c2c(N)n(/N=C/c3ccccc3)c3nc4ccccc4nc23)c1,0,0,0,-,0,-
Cc1cccc(/C=N/NC(=O)Cc2ccc(Cl)cc2)c1O,0,-89.3,12.6µM,-,0,-
COC(=O)c1ccc2c(c1)C(C)(C)C(/C=C/c1ccc(OC)c(OC)c1OC)=[N+]2C,16µM,-105,10µM,0[1.46 µM],-,0
Cc1cc(Cl)nc(-c2ccccc2)n1,0,?,0,-,0,-
COc1ccc(C2=[N+](C)CCn3cccc32)c(OC)c1,?,-96,0,?,0,0
CN(C)c1ccc(/C=C/C=C/c2sc3ccccc3[n+]2C)cc1,39.8µM,-95.3,?,0,0,0
COc1ccc(C2CC(C(F)(F)F)n3nc(C(=O)NCc4cn(C)nc4C)c(Cl)c3N2)cc1 (centres undefined),-,-72,?,0,0,0
Cc1c(O)c2c3c(cccc3c1O)C(=O)N(c1ccccc1)C2=O,22.4µM,?,?,0,0,0
CCOC(=O)C1=C(C)OC(N)=C(C#N)C1c1ccsc1 (centres undefined),0,0,0,-,?,-
Cc1cc(NC(=O)CCC(=O)NNC(=O)c2ccc(C(C)(C)C)cc2)no1,0,-75,0,0,0,0
O=C(Nc1cccc(O)c1)c1cc(-c2ccc3c(c2)OCO3)on1,11µM,0,0,0,0,0
CC(C)c1ccc(NC(=O)C(NS(=O)(=O)c2ccc3c(c2)CCC(=O)N3)c2ccccc2)cc1 (centres undefined),0,0,-,0,-,0
CC(=O)Nc1ccc(C(=O)COC(=O)CCN2C(=O)C3CC=CCC3C2=O)cc1 (centres undefined),0,0,0,-,0,-
O=C1OCC2=C1C(c1ccc(F)cc1)c1cc3c(cc1N2)OCCO3 (centres undefined),0,-85,0,?,0,0
CS(=O)(=O)N1CCc2cc(S(=O)(=O)Nc3ccc4c(c3)OCCO4)ccc21,0,-84,?,0,0,0
SMILES,FMDV antiviral,HCMV antiviral,HCV inhibitor,VACV mCherry inh,FBPA Giardia inh,VACV Venus inh
Cc1nc(-c2ccc(S(=O)(=O)N3CCN(c4cccc(Cl)c4)CC3)cc2)co1,0,0,-,0,-,0
COCc1cc(N2CCN(C(=O)OC(C)(C)C)C[C@@H]2C)ccc1N1CC[C@H](O)C1,-,0,-,-,-,-
O=C(c1ccco1)N1CCC2(CC1)CN(Cc1cc(C(F)(F)F)cc(C(F)(F)F)c1)C2,0,-,-,-,0,-
COc1ccc2c(/C=N/NS(=O)(=O)c3ccc(C)cc3)c[nH]c2c1,0,0,?,?,0,0
Cc1cc(C)nc(/N=c2/ssnc2Cl)c1,28µM,0,0,0,?,0
Cc1ccc(NC(=O)c2ccc(S(=O)(=O)N3CCCCC3)cc2)nc1,0,0,0,-,-,-
COc1cc(C(=O)NC2CCCc3c2cnn3-c2ccccc2F)cc(OC)c1OC (centres undefined),?,-62,8.9µM,0,-,0

# Screening data: PubChem BioAssay, National Center for Advancing Translational Sciences (NCATS)
